# Results reported in PubChem BioAssay (NCATS).
# Results filed as inconclusive are left out. Values without a mark were called inactive. Activity calls are given as the source filed them. The call rests on the fitted dose curve; in most records, active means well fitted inhibition curve with a large enough effect; inconclusive means small, poorly fitted or top-dose-only effect; inactive means no such curve, though single readings can be large or run the other way.
# Test: S16 Schwann cell PMP22 intronic element firefly luciferase assay (AID 624032); further: nearly all actives have a fitted effect of over 30% in size
# Settings: S16 rat Schwann cells, PMP22 element FLuc, 24 h; series mostly up to 57.5 µM; activity change, negative = inhibition: at the top concentration
# Method in brief: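 Rat S16 Schwann cells stably carrying a PMP22 intronic element-driven Fluc reporter were seeded overnight, then exposed to compounds for 24 h at 37 °C. Luminescence was normalized to PTC124 (positive control) and DMSO (0% activity).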
# Potency means the concentration at half of the fitted maximal effect.
SMILES,"activity change, negative = inhibition",Potency
NC(=O)c1cn(Cc2c(F)cccc2F)nn1,-9.33%,–
CCCN(CCC)CCc1cccc2c1CC(=O)N2,2.06%,–
COCC(=O)O[C@]1(CCN(C)CCCc2nc3ccccc3[nH]2)CCc2cc(F)ccc2[C@@H]1C(C)C,–,10.2 µM (active)
c1cc(CN2CCCCC2)cc(OCCCNc2nc3ccccc3s2)c1,-16.9%,–
CN(C)CCOC(=O)COc1ccc(Cl)cc1,11.3% [at 25.7 µM],–
C[N+](C)(C)CCOC(=O)CCC(=O)OCC[N+](C)(C)C,-12.8%,–
OCCN1CCN(CCCN2c3ccccc3C=Cc3ccccc32)CC1,–,36.1 µM (active)
Cc1nc2ccccn2c(=O)c1CCN1CCC(C(=O)c2ccc(F)cc2)CC1,-12.6%,–
CC(C)(C)c1ccc(C(=O)CCCN2CCC(OC(c3ccccc3)c3ccccc3)CC2)cc1,–,20.3 µM (active)
O=C(O)CN(CCOCCOCCN(CC(=O)O)CC(=O)O)CC(=O)O,0.0161%,–
CCN(CC)CCNC(=O)c1ccc(NC(C)=O)cc1,10.3%,–
CCCCCCCC/C=C\CCCCCCCC(=O)NCc1ccc(O)c(OC)c1,–,4.55 µM (active)
COCCOC(=O)C1=C(C)NC(C)=C(C(=O)OC(C)C)C1c1cccc([N+](=O)[O-])c1 (stereo unspecified),–,16.1 µM (active)
CC(=O)OCC1=C(C(=O)O)N2C(=O)[C@@H](NC(=O)Cc3cccs3)[C@H]2SC1,-3.01%,–
NC(N)=N/N=C/c1c(Cl)cccc1Cl,-10.7%,–
Cc1ccc(=O)n(-c2ccccc2)c1,2.27%,–
CCN(CC)CC(=O)Nc1c(C)cccc1C,4.61%,–
NC1=NCC2c3ccccc3Cc3ccccc3N12 (stereo unspecified),-11.9%,–
O=C(CCNNC(=O)c1ccncc1)NCc1ccccc1,-2.45%,–
COc1ccc([C@@H]2Sc3ccccc3N(CCN(C)C)C(=O)[C@@H]2OC(C)=O)cc1,-2.57%,–
CNCCC(Oc1ccccc1OC)c1ccccc1 (stereo unspecified),2.14%,–
COc1cc2c(cc1OC)-c1cc(=Nc3c(C)cc(C)cc3C)n(C)c(=O)n1CC2,–,6.42 µM (active)
CN1CCN(CC(=O)N2c3ccccc3C(=O)Nc3cccnc32)CC1,-15.1%,–
OC(CCN1CCCCC1)(c1ccccc1)C1CCCCC1 (stereo unspecified),4.44%,–
CCCN1C[C@H](CSC)C[C@@H]2c3cccc4[nH]cc(c34)C[C@H]21,-13.2%,–
CN(C)C(=O)Oc1cccc([N+](C)(C)C)c1,4.99%,–
